Data: PubChem BioAssay (NCI)
Several values for one entry are separate records, joined by “and”; a condition that tells them apart may be missing. Equal values may be shown once. The panel holds about 83,000 compounds, 20% with a hit somewhere; the sample as a whole holds those more often.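 Negative percent growth values reflect cell death: -40 means 40% of the cells present at the start died, and -100 means all died.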 Some compounds were tested as several samples or in several runs, with calls that do not always agree. Activity calls are given as the source filed them. How the source made its calls: active means growth percent below 10; inactive means the rest.

Columns and labels:
Experiment in all cases: NCI-60 one-dose screen, 48 h (100 = growth as untreated, 0 = no growth, -100 = all killed)
Settings in all cases: 10 µM unless noted
NCI/ADR-RES ovarian = test system: NCI/ADR-RES ovarian
T-47D breast = test system: T-47D breast
BT-549 breast = test system: BT-549 breast
MDA-MB-435 melanoma = test system: MDA-MB-435 melanoma
SW-620 colon = test system: SW-620 colon
MCF7 breast = test system: MCF7 breast
HCT-116 colon = test system: HCT-116 colon
HCC-2998 colon = test system: HCC-2998 colon
KM12 colon = test system: KM12 colon

Measured: growth

C[C@]12CC[C@H](O)C[C@@H]1CC[C@@H]1[C@@H]2CC[C@]2(C)OC(=O)CC[C@@H]12
inactive: NCI/ADR-RES ovarian 101% | T-47D breast 63.6% | BT-549 breast 88.2% | MDA-MB-435 melanoma 102% | SW-620 colon 115% | MCF7 breast 96.8% | HCT-116 colon 88.6% | HCC-2998 colon 102% | KM12 colon 92.5%

C/C(=C\c1ccn(-c2ccc(N)cc2F)n1)[C@@H]1C[C@@H]2O[C@]2(C)CCC[C@H](C)[C@H](O)[C@@H](C)C(=O)C(C)(C)[C@@H](O)CC(=O)O1
active: NCI/ADR-RES ovarian -11.9% | MDA-MB-435 melanoma -30% | HCC-2998 colon -15%
inactive: T-47D breast 35.5% | BT-549 breast 19.7% | SW-620 colon 35.1% | MCF7 breast 16.7% | HCT-116 colon 12.2% | KM12 colon 10.2%

O=C1CCCCC1CN1CCCCC1 (stereo not given)
inactive: NCI/ADR-RES ovarian 101% | T-47D breast 83.2% | BT-549 breast 117% | MDA-MB-435 melanoma 109% | SW-620 colon 101% | MCF7 breast 90.9% | HCT-116 colon 101% | HCC-2998 colon 97.8% | KM12 colon 98.1%

C[N+]12CCC34C5=CC(=O)C(=O)C=C5[N+]5(C)C(=O)CC6OCC=C(C1)C(CC32)C6C45 (stereo not given)
inactive: NCI/ADR-RES ovarian 114% | T-47D breast 107% | BT-549 breast 127% | MDA-MB-435 melanoma 103% | SW-620 colon 111% | MCF7 breast 95.7% | HCT-116 colon 114% | HCC-2998 colon 106% | KM12 colon 104%

CCCCCCCCCCCCCCCCCCn1cc[n+](C)c1
inactive: T-47D breast 35.9% and 17%
20.9% (inactive) and -7.98% (active): NCI/ADR-RES ovarian
active: BT-549 breast -55.6% and -55% | MDA-MB-435 melanoma -56.4% and -70.8% | SW-620 colon -45.2% and -38.1% | MCF7 breast -33.8% and 6.12% | HCT-116 colon -18.2% and -51.5% | HCC-2998 colon -80.7% and -80.9% | KM12 colon -47.8% and -61.9%

O=C(O)C(F)F
inactive: NCI/ADR-RES ovarian 113% | T-47D breast 96.6% | BT-549 breast 117% | MDA-MB-435 melanoma 102% | SW-620 colon 90.4% | MCF7 breast 97.1% | HCT-116 colon 107% | HCC-2998 colon 123% | KM12 colon 103%

O=[N+]([O-])c1ccc(OCc2ccc(S(=O)(=O)F)c(Cl)c2)c(Cl)c1
inactive: NCI/ADR-RES ovarian 102% | T-47D breast 97% | BT-549 breast 91.6% | MDA-MB-435 melanoma 113% | SW-620 colon 98.8% | MCF7 breast 92.8% | HCT-116 colon 90.1% | HCC-2998 colon 105% | KM12 colon 113%

O=C1C=C(N2CC2)c2ccccc2C1=O
inactive: NCI/ADR-RES ovarian 62.7% | T-47D breast 75.5% | BT-549 breast 71.5% | SW-620 colon 68.4% | MCF7 breast 41.5% | HCT-116 colon 63.4% | HCC-2998 colon 94% | KM12 colon 81.9%
active: MDA-MB-435 melanoma -78.8%

O=[N+]([O-])c1cc(Cl)c(Cl)c([N+](=O)[O-])c1Cl
active: T-47D breast 0.463% | SW-620 colon -61.9% | HCT-116 colon -77.1%
inactive: NCI/ADR-RES ovarian 80% | BT-549 breast 96.8% | MDA-MB-435 melanoma 89.3% | MCF7 breast 20.1% | HCC-2998 colon 109% | KM12 colon 26%

CCCC1CCCCC12C(=O)NC(=O)NC2=O (stereo not given)
inactive: NCI/ADR-RES ovarian 99.6% and 104% | T-47D breast 93.2% and 87.8% | BT-549 breast 112% and 98.9% | MDA-MB-435 melanoma 99.1% and 108% | SW-620 colon 94.9% and 106% | MCF7 breast 98.6% and 99.9% | HCT-116 colon 109% and 94.4% | HCC-2998 colon 103% and 96.6% | KM12 colon 98.1% and 107%

CC[C@H](C)[C@H](NC(=O)CN(C)C)C(=O)N(C)[C@H](C[C@@H](OC(C)=O)c1nc(C(=O)NC23C4C5C2C2C3C4C52C(=O)OC)cs1)C(C)C (stereo not given in full)
inactive: NCI/ADR-RES ovarian 63.7% | T-47D breast 62.9% | SW-620 colon 25.9% | MCF7 breast 21.6% | HCC-2998 colon 18.5% | KM12 colon 13.2%
active: BT-549 breast 4.22% | MDA-MB-435 melanoma -59.9% | HCT-116 colon -2.36%

C[N+]1(CC#CC[N+]2(C)CCCC2)CCCC1
inactive: NCI/ADR-RES ovarian 102% | T-47D breast 108% | BT-549 breast 101% | MDA-MB-435 melanoma 104% | SW-620 colon 107% | MCF7 breast 95.5% | HCT-116 colon 98.4% | HCC-2998 colon 110% | KM12 colon 102%

CC[C@H](C)[C@H](NC(=O)C12CC(NC)(C1)C2)C(=O)N(C)[C@H](C[C@@H](OC(C)=O)c1nc(C(=O)N[C@@H](Cc2ccccc2)C[C@H](C)C(=O)OC)cs1)C(C)C
inactive: NCI/ADR-RES ovarian 68.9% | T-47D breast 51.9% | SW-620 colon 39.5% | MCF7 breast 15%
active: BT-549 breast -22.4% | MDA-MB-435 melanoma -17.5% | HCT-116 colon 1.15% | HCC-2998 colon 8.1% | KM12 colon 6.78%

COc1ccc(N)cc1N
inactive: NCI/ADR-RES ovarian 106% | T-47D breast 96.1% | BT-549 breast 112% | MDA-MB-435 melanoma 122% | SW-620 colon 107% | MCF7 breast 94.8% | HCT-116 colon 108% | HCC-2998 colon 119% | KM12 colon 99.7%

O=c1[nH]c(=O)[nH]c(=O)[nH]1
inactive: NCI/ADR-RES ovarian 102% | T-47D breast 102% | BT-549 breast 145% | MDA-MB-435 melanoma 114% | SW-620 colon 108% | MCF7 breast 97.1% | HCT-116 colon 97.2% | HCC-2998 colon 117% | KM12 colon 107%

CCOP(=O)(NC)OCC
inactive: NCI/ADR-RES ovarian 102% | T-47D breast 102% | BT-549 breast 112% | MDA-MB-435 melanoma 132% | SW-620 colon 108% | MCF7 breast 101% | HCT-116 colon 92.1% | HCC-2998 colon 112% | KM12 colon 106%

CCOP(=O)(OCC)C(=O)N(CC)CC
inactive: NCI/ADR-RES ovarian 102% | T-47D breast 96.3% | BT-549 breast 95.1% | MDA-MB-435 melanoma 97.8% | SW-620 colon 99.6% | MCF7 breast 95.2% | HCT-116 colon 104% | HCC-2998 colon 110% | KM12 colon 98.2%

COc1cc(C=C2C(=O)NC(=O)NC2=O)ccc1O
inactive: NCI/ADR-RES ovarian 97.5% | T-47D breast 101% | BT-549 breast 111% | MDA-MB-435 melanoma 101% | SW-620 colon 108% | MCF7 breast 106% | HCT-116 colon 102% | HCC-2998 colon 96% | KM12 colon 104%

C=CC[PH+](c1ccccc1)c1ccccc1.C=CC[PH+](c1ccccc1)c1ccccc1.[Pt+2].[S-]c1ncccn1.[S-]c1ncccn1
active: T-47D breast 2% | MDA-MB-435 melanoma -48.1% | SW-620 colon -4.87% | HCT-116 colon -43.8%
inactive: NCI/ADR-RES ovarian 39.6% | BT-549 breast 64% | MCF7 breast 17.2% | HCC-2998 colon 97.5% | KM12 colon 76.7%

CC(=O)c1cccc(S(=O)(=O)F)c1
inactive: NCI/ADR-RES ovarian 96.9% | T-47D breast 110% | BT-549 breast 88.8% | MDA-MB-435 melanoma 97.8% | SW-620 colon 105% | MCF7 breast 96.8% | HCT-116 colon 92.1% | HCC-2998 colon 95.2% | KM12 colon 105%

C[C@H](O)CCC(=O)c1ccoc1
inactive: NCI/ADR-RES ovarian 102% | T-47D breast 108% | BT-549 breast 118% | MDA-MB-435 melanoma 112% | SW-620 colon 105% | MCF7 breast 98.6% | HCT-116 colon 106% | HCC-2998 colon 102% | KM12 colon 104%

CCC1(CCSC#N)C(=O)NC(=O)NC1=O
inactive: NCI/ADR-RES ovarian 104% | T-47D breast 78.4% | BT-549 breast 95.3% | MDA-MB-435 melanoma 106% | SW-620 colon 106% | MCF7 breast 91.2% | HCT-116 colon 94.1% | HCC-2998 colon 98.2% | KM12 colon 104%

Cc1cc(C(C)(C)C)ccc1O
inactive: NCI/ADR-RES ovarian 98.3% | T-47D breast 103% | BT-549 breast 109% | MDA-MB-435 melanoma 111% | SW-620 colon 108% | MCF7 breast 101% | HCT-116 colon 95.6% | HCC-2998 colon 106% | KM12 colon 103%

COc1cc2c(cc1OC)[C@@H]1C(=O)c3ccc4c(c3O[C@@H]1CO2)C[C@H](C(C)C)O4
inactive: NCI/ADR-RES ovarian 34.9% | T-47D breast 33.2% | BT-549 breast 44.8% | MDA-MB-435 melanoma 51.4% | SW-620 colon 84.7% | MCF7 breast 46.3% | HCT-116 colon 39.4% | HCC-2998 colon 76.1% | KM12 colon 65.6%

CC[C@H](C)[C@H](NC(=O)CN(C)C)C(=O)N(C)[C@H](C[C@@H](OC(C)=O)c1nc(C(=O)NC23CC(C(=O)OC)(C2)C3)cs1)C(C)C
active: MDA-MB-435 melanoma -38.9% | HCT-116 colon 4.85%
inactive: NCI/ADR-RES ovarian 77.8% | T-47D breast 50.4% | BT-549 breast 14.2% | SW-620 colon 30.9% | MCF7 breast 17.9% | HCC-2998 colon 20.4% | KM12 colon 11.4%
